# Measured values taken from the supplement of paper PMC7411640.
# Counter-ions that a name gives are not always drawn.
# System: MDA-MB-468
# Experiment: phospho-S6 immunofluorescence (DAPI-normalised), per-plate z-score; higher = higher phospho-S6 signal (less pathway suppression)
# Settings: 24 h
# Experimental: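 GPCR-targeted compound library (MedChemExpress HY-L006) tested on MDA-MB-468 PTEN-null TNBC cells in 384-well plates at 0.1, 1 or 10 uM, combined with vehicle, GDC0941 450 nM or lapatinib 1 uM, for 24 h. Phospho-S6 (S240/244) immunofluorescence normalised to DAPI and expressed as a per-plate z-score; values are the mean of biological triplicates.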
SMILES,phospho-S6 immunofluorescence (z-score) (co-treatment: GDC0941 450 nM),phospho-S6 immunofluorescence (z-score) (co-treatment: lapatinib 1 uM),phospho-S6 immunofluorescence (z-score) (co-treatment: vehicle)
CN1CCC(=C2c3ccccc3C=Cc3ccccc32)CC1 [Cyproheptadine (hydrochloride)] (compound 10 µM),-0.64,-1.26,0.16
CC(C)(N)C(=O)N[C@H](COCc1ccccc1)C(=O)N1CCC2(CC1)CN(S(C)(=O)=O)c1ccccc12 [Ibutamoren (Mesylate)] (compound 10 µM),-2.77,-7.75,-5.38
CCC1(c2c[nH]cn2)Cc2ccccc2C1 [Atipamezole] (compound 10 µM),0.08,-0.83,0.81
COc1ccc(/C=C/C(=O)Nc2ccccc2C(=O)O)cc1OC [Tranilast (trans-)] (compound 10 µM),0.32,-0.26,0.65
OC[C@H]1O[C@@H](n2cnc3c(NCc4ccc(O)cc4)ncnc32)[C@H](O)[C@@H]1O [N6-(4-Hydroxybenzyl)adenosine] (compound 10 µM),-0.95,1.31,0.96
COc1ccccc1Oc1c(NS(=O)(=O)c2ccc(C(C)(C)C)cc2)nc(-c2ncccn2)nc1OCCO [Bosentan] (compound 10 µM),0.53,0.78,1.05
N#Cc1cc(NC(=O)C(=O)O)c(Cl)c(NC(=O)C(=O)O)c1 [Lodoxamide] (compound 10 µM),0.92,0.6,0.66
CNCCc1ccccn1 [Betahistine (dihydrochloride)] (compound 10 µM),-1.02,0.1,-0.72
O=C(c1ccc(OCCCc2c[nH]cn2)cc1)C1CC1 [Ciproxifan (maleate)] (compound 10 µM),-0.58,-0.62,0.21
COc1cc(C(=O)N(CCCc2ccccc2)Cc2ccc(CC(=O)O)cc2)cc(OC)c1C (compound 10 µM),-0.21,0.49,-0.17
CN/C(=N\CCSCc1nc[nH]c1C)NC#N [Cimetidine] (compound 10 µM),0.86,0.64,-0.63
CN1CCC(=C2c3ccccc3C=Cc3ccccc32)CC1 [Cyproheptadine (hydrochloride sesquihydrate)] (compound 10 µM),0.49,-0.96,-0.87
COC(=O)[C@H](c1ccccc1Cl)N1CCc2sccc2C1 [Clopidogrel (hydrogen sulfate)] (compound 10 µM),0.58,-1.03,-0.92
CNCC(O)c1ccc(O)c(O)c1 (racemic) [DL-Epinephrine] (compound 10 µM),1.29,5.47,4.64
CCc1nn(CCCN2CCN(c3cccc(Cl)c3)CC2)c(=O)n1CCOc1ccccc1 [Nefazodone (hydrochloride)] (compound 10 µM),-4.37,-2.37,-1.26
O=C1NCC2(CCN(CCc3ccccc3)CC2)O1 [Fenspiride (Hydrochloride)] (compound 10 µM),0.59,0.67,1.01
CCCC1O[C@@H]2C[C@H]3[C@@H]4CCC5=CC(=O)C=C[C@]5(C)[C@H]4[C@@H](O)C[C@]3(C)[C@]2(C(=O)CO)O1 (stereo partly specified) [Budesonide] (compound 10 µM),-0.53,-0.12,-0.2
Clc1ccc2c(c1)CCc1cccnc1C2=C1CCNCC1 [Desloratadine] (compound 10 µM),-0.48,-1.96,0.51
CCCSc1nc(N[C@@H]2C[C@H]2c2ccc(F)c(F)c2)c2nnn([C@@H]3C[C@H](OCCO)[C@@H](O)[C@H]3O)c2n1 [Ticagrelor] (compound 10 µM),-1.29,0.02,1.13
O=C(N[C@@H]1CC[C@@H](c2cccc(F)c2F)CN(CC(F)(F)F)C1=O)N1CCC(n2c(=O)[nH]c3ncccc32)CC1 (compound 10 µM),0.18,0.53,-0.42
Cc1ccc(Sc2ccccc2N2CCNCC2)c(C)c1 [Vortioxetine] (compound 10 µM),-5.05,-7.7,-6.93
COc1cc(NC(=O)CCN2CCC(OC(=O)Nc3ccccc3-c3ccccc3)CC2)c(Cl)cc1CNC[C@H](O)c1ccc(O)c2[nH]c(=O)ccc12 [Batefenterol] (compound 10 µM),-3.26,-4.13,0.38
CN(C)CCCN1c2ccccc2Sc2ccc(C(F)(F)F)cc21 [Triflupromazine (hydrochloride)] (compound 10 µM),-0.42,-2.74,2.53
CC(C)[N+]1(C)[C@@H]2CC[C@H]1C[C@@H](OC(=O)C(CO)c1ccccc1)C2 (stereo partly specified) [Ipratropium (bromide)] (compound 10 µM),-0.02,0.28,-0.61
COc1ccc2cc(OCC3(C(=O)O)CN(C(=O)c4ccc(F)cc4)C3)ccc2c1 (compound 10 µM),-1.13,0.61,0.47
COC(=O)CCc1ccc(OCC(O)CNC(C)C)cc1 (stereo unspecified) [Esmolol (hydrochloride)] (compound 10 µM),1.52,0.09,-0.19

SMILES,phospho-S6 immunofluorescence (z-score) (co-treatment: GDC0941 450 nM),phospho-S6 immunofluorescence (z-score) (co-treatment: lapatinib 1 uM),phospho-S6 immunofluorescence (z-score) (co-treatment: vehicle)
NC(=O)CC[C@H](N)C(=O)O [L-Glutamine] (compound 10 µM),-0.23,-0.64,-0.12
CN1[C@@H]2CC[C@H]1C[C@@H](OC(=O)C(O)c1ccccc1)C2 (stereo partly specified) [Homatropine (Bromide)] (compound 10 µM),-0.26,0.08,0.37
COc1ccccc1Oc1c(NS(=O)(=O)c2ccc(C(C)(C)C)cc2)nc(-c2ncccn2)nc1OCCO [Bosentan (hydrate)] (compound 10 µM),0.28,0.22,0.34
COc1nc(C)nc(Cl)c1NC1=NCCN1 [Moxonidine] (compound 10 µM),0.49,0.68,0.7
OCCNC1CCCc2c1[nH]c1ccc(-c3ccccc3)cc21 (stereo unspecified) (compound 10 µM),-5.16,-8.66,-9.39
O=C(CCCN1CC=C(n2c(=O)[nH]c3ccccc32)CC1)c1ccc(F)cc1 [Droperidol] (compound 10 µM),-0.18,0.16,0.18
COC(=O)N(C)c1c(N)nc(-c2nn(Cc3ccccc3F)c3ncccc23)nc1N [Riociguat] (compound 10 µM),-0.84,0.03,-0.56
CN(C)CCCN1c2ccccc2Sc2ccc(Cl)cc21 [Chlorpromazine (hydrochloride)] (compound 10 µM),0.58,-1.09,3.4
O=C1Cc2cc(CCN3CCN(c4nsc5ccccc45)CC3)c(Cl)cc2N1 [Ziprasidone (hydrochloride monohydrate)] (compound 10 µM),-5.1,-9.79,-5.97
CC(C)COc1ccc(CNC(=O)N(Cc2ccc(F)cc2)C2CCN(C)CC2)cc1 [Pimavanserin] (compound 10 µM),-2.66,-2.95,-2.1
COC(c1ccccc1)(c1ccccc1)[C@H](Oc1nc(C)cc(C)n1)C(=O)O [Ambrisentan] (compound 10 µM),1.18,0.5,-0.07
CN(C)CC[C@@H](c1ccc(Cl)cc1)c1ccccn1 [Dexchlorpheniramine (maleate)] (compound 10 µM),0.61,-0.08,-0.33
CCN(CC)CC#CCOC(=O)C(O)(c1ccccc1)C1CCCCC1 (stereo unspecified) [Oxybutynin] (compound 10 µM),-0.77,0.75,-0.04
Clc1cccc(COc2cncc(N3CCNCC3)n2)c1 (compound 10 µM),-1.03,-4.09,0.21
CCCCOc1ccc(C(=O)Nc2ccc(F)cc2F)cc1 (compound 10 µM),-0.51,-1.06,0.89
NC[C@H](O)c1ccc(O)c(O)c1 [Norepinephrine (bitartrate monohydrate)] (compound 10 µM),0.52,1.81,0.17
COc1ccc(N2CCOCC2)c2sc(NC(=O)N3CCC(C)(O)CC3)nc12 [Tozadenant] (compound 10 µM),0.02,0.77,0.82
CN1[C@@H]2CC[C@H]1C[C@@H](OC(=O)c1c[nH]c3ccccc13)C2 [Tropisetron] (compound 10 µM),0.73,1.44,0.31
CCCc1c2oc(C(=O)O)cc(=O)c2cc2c(=O)cc(C(=O)O)n(CC)c12 [Nedocromil] (compound 10 µM),-0.69,-0.48,-1.01
CN1N=C2CCN(C(=O)[C@@H](COCc3ccccc3)NC(=O)C(C)(C)N)C[C@@]2(Cc2ccccc2)C1=O [Capromorelin (Tartrate)] (compound 10 µM),-0.05,-0.67,-0.14
CN1CCCC(n2nc(Cc3ccc(Cl)cc3)c3ccccc3c2=O)CC1 (stereo unspecified) [Azelastine (hydrochloride)] (compound 10 µM),0.6,-0.25,0.16
CCCc1nc(C(C)(C)O)c(C(=O)OCc2oc(=O)oc2C)n1Cc1ccc(-c2ccccc2-c2nnn[nH]2)cc1 [Olmesartan (medoxomil)] (compound 10 µM),-0.4,-0.27,-0.03
CC(C)N(CC[C@H](c1ccccc1)c1cc(CO)ccc1O)C(C)C [(R)-5-Hydroxymethyl Tolterodine] (compound 10 µM),0.35,0.44,0.11
Cc1cc(NC(=O)NCCN2CCC(O)(Cc3ccccc3)CC2)c2ccccc2n1 [Palosuran] (compound 10 µM),-1.78,-2.21,-0.2
COc1cc(N)c(Cl)cc1C(=O)NC1CCN(Cc2ccccc2)CC1 [Clebopride (malate)] (compound 10 µM),0.46,-0.14,0.29
O=c1cc(C(Cl)(Cl)Cl)oc2ccc(Cl)cc12 (compound 10 µM),0.54,-0.11,0.44
